This note sets out measurements from PubChem BioAssay AID1159577 (Broad Institute, 2015).

Out of some 1,300 compounds screened, about 240 (18%) were called active. Inconclusive results (about 8%) are left out. How the calls were made is not given here. Not all results are given here. Measured potencies and affinities stand elsewhere.

This assay is described as follows: HepG2 cell cytotoxicity, dose response, cytotoxicity control, cherry-picked samples (AID 1159577). The note with it: HepG2 cytotoxicity counterscreen, plate reader; series mostly up to 19.5 µM.
Consider `COCC(=O)N1CC2(C1)CN(Cc1ccccc1F)[C@@H](CO)c1[nH]c3cc(OC)ccc3c12`, for which the compound was called inactive.
For `C[C@H](CO)N1C[C@H](C)[C@@H](CN(C)C(=O)C2CCCCC2)Oc2ncc(/C=C/c3ccccc3)cc2C1=O` the value was “inactive”.
Turning to `O=C(C[C@H]1C=C[C@H](NC(=O)Cc2ccccn2)[C@H](CO)O1)NCCc1ccccc1`, the result was inactive.
Regarding `C[C@H]1CN([C@@H](C)CO)S(=O)(=O)c2ccc(C#Cc3ccccc3)cc2O[C@@H]1CN(C)C(=O)C1CC1`, the compound was classed as inactive.
In the case of `O=C(C[C@H]1C=C[C@@H](NC(=O)Nc2ccccc2F)[C@H](CO)O1)NCc1ccc(-c2ccccc2)cc1` it was “inactive”; in that of `COc1ccccc1C#Cc1ccc2c(c1)[C@H]1NCC[C@H]1[C@@H](CO)N2`, “inactive”; in that of `OC[C@@H]1Nc2ccc(C#Cc3cccc(F)c3)cc2[C@@H]2NCC[C@H]12`, “inactive”.
On to `O=C(c1ccccc1F)N1CC[C@H]2[C@H](CO)Nc3ccc(C#Cc4ccc(F)cc4)cc3[C@H]21`, for which the call was inactive.
Consider `O=C(c1cccc(F)c1)N1CC[C@H]2[C@H](CO)Nc3ccc(C#Cc4cccc(F)c4)cc3[C@H]21`, for which the compound was classed as inactive.
On to `COc1ccc(CN2C[C@@H](C)[C@H](OC)CN(C)C(=O)c3ccc(NC(=O)c4nc5ccccc5s4)cc3OC[C@H]2C)cc1`, for which the compound was called inactive.
As to `CCCN(C)C[C@@H]1Oc2cc(C#Cc3ccccc3)ccc2S(=O)(=O)N([C@@H](C)CO)C[C@@H]1C`, the compound was called inactive.
With `COc1cccc(NC(=O)N2[C@@H](CO)[C@H](c3ccccc3)[C@@H]2CNCC(C)C)c1`, the outcome was inactive.
Take `O=C(c1cccc(F)c1)N1CC(=O)N2[C@H](CO)[C@H](c3ccc(-c4cccnc4)cc3)[C@H]2C1`: the compound was called inactive.
On to `CO[C@H]1CN(C)C(=O)c2cc(NC(=O)c3cc(C)on3)ccc2OC[C@H](C)N(C(=O)C2CC2)C[C@H]1C`, for which the compound was called inactive.
As to `COc1ccc2c3c(n(C)c2c1)[C@@H](CO)N(C(=O)C1CC1)CC31CN(C(=O)Nc2cccc(F)c2)C1`, the call was inactive.
For the compound `C[C@H](CO)N1C[C@H](C)[C@@H](CN(C)C(=O)c2ccccc2F)Oc2ncc(C#Cc3cccc(F)c3)cc2C1=O`, the call was inactive.
In the case of `COCC#Cc1ccc([C@H]2[C@H](CO)N3C(=O)CN(C(=O)CN4CCOCC4)C[C@@H]23)cc1` it was “inactive”.
In the case of `COc1ccc(C#Cc2ccc3c(c2)[C@@H]2[C@@H](CCN2C(=O)C2CCCC2)[C@H](CO)N3)cc1`, the outcome was inactive.
For `CC(C)(C)[S@@](=O)N1Cc2cc(C(=O)NCCN3CCCCC3)nc(-c3cccc(-c4ccc(C#N)cc4)c3)c2[C@H]1CCO` the value was “inactive”; for `CN1CCN(C(=O)C[C@H]2C[C@@H]3c4cc(NC(=O)Nc5ccc(C(F)(F)F)cc5)ccc4O[C@@H]3[C@@H](CO)O2)CC1`, “inactive”.
In the case of `COCC(=O)N1CC2(C1)CN(C(=O)CN1CCOCC1)[C@@H](CO)c1c2c2ccc(OC)cc2n1C` it was “inactive”; in that of `CCCN(C)C[C@H]1Oc2cc(C#Cc3cccnc3)ccc2S(=O)(=O)N([C@H](C)CO)C[C@H]1C`, “inactive”.
Take `CO[C@H]1CN(C)C(=O)c2ccc(NC(=O)CC(F)(F)F)cc2OC[C@@H](C)N(CC2CC2)C[C@H]1C`: the compound was called inactive.
On to `CCCC#Cc1ccc2c(c1)O[C@H](CN(C)C(=O)Nc1ccc(OC)cc1)[C@H](C)CN([C@H](C)CO)S2(=O)=O`, for which the call was inactive.
Regarding `N#Cc1ccc(-c2ccc3c(c2)[C@@H]2[C@@H](CCN2C(=O)C2CCC2)[C@@H](CO)N3)cc1`, the compound was classed as inactive.
As to `COc1ccc2c3c([nH]c2c1)[C@@H](CO)N(C(=O)CN(C)C)CC31CCN(CC2CCCCC2)CC1`, the result was inactive.
As to `COc1ccc2c3c([nH]c2c1)[C@@H](CO)N(C(C)=O)CC31CN(C(=O)CN2CCOCC2)C1`, the compound was classed as inactive.
As for `COc1ccc(CN2CC3(CN(C(C)=O)C3)c3c([nH]c4cc(OC)ccc34)[C@@H]2CO)cc1`, the result was inactive.
For `COc1ccc(CN2CC3(C2)CN(Cc2ccc4c(c2)OCO4)[C@H](CO)c2[nH]c4cc(OC)ccc4c23)cc1` the value was “inactive”; for `CO[C@H]1CN(C)C(=O)c2cc(NC(=O)c3ccccc3F)ccc2OC[C@H](C)N(C)C[C@H]1C`, “inactive”; for `COc1ccccc1CNC(=O)C[C@H]1C[C@@H]2c3cc(NC(=O)Nc4ccc(C(F)(F)F)cc4)ccc3O[C@@H]2[C@H](CO)O1`, “inactive”.
In the case of `C[C@H]1CN([C@@H](C)CO)C(=O)Cc2cc(NC(=O)CCC(F)(F)F)ccc2O[C@H]1CN(C)S(C)(=O)=O` it was “inactive”; in that of `COc1ccccc1C#Cc1ccc2c(c1)[C@H]1[C@H](CCN1C(=O)CN1CCOCC1)[C@@H](CO)N2`, “inactive”; in that of `CO[C@@H]1CN(C)C(=O)c2ccc(NC(=O)Nc3ccccc3F)cc2OC[C@@H](C)N(CC2CC2)C[C@H]1C`, “inactive”.
For the compound `C[C@H](CO)N1C[C@H](C)[C@H](CN(C)C(=O)Cc2ccncc2)Oc2cc(C#CC3CCCC3)ccc2S1(=O)=O`, the compound was classed as inactive.
In the case of `COc1ccc(CN2C[C@@H](C)[C@@H](OC)CN(C)C(=O)c3cc(NC(=O)c4nc5ccccc5s4)ccc3OC[C@H]2C)cc1`, the result was inactive.
Take `CCCN(C)C[C@@H]1Oc2cc(C#Cc3ccncc3)ccc2S(=O)(=O)N([C@H](C)CO)C[C@@H]1C`: the outcome was inactive.
For the compound `COc1ccc(NC(=O)N(C)C[C@@H]2Oc3cc(-c4ccc(C)cc4)ccc3S(=O)(=O)N([C@H](C)CO)C[C@H]2C)cc1`, the call was inactive.
On to `CCS(=O)(=O)N1CCCCN2[C@H](CO)[C@H](c3ccc(C#Cc4ccccc4OC)cc3)[C@@H]2C1`, for which the compound was called inactive.
In the case of `CCC(=O)Nc1ccc2c(c1)OC[C@@H](C)N(Cc1cccc(F)c1)C[C@@H](C)[C@H](OC)CN(C)C2=O` it was “inactive”; in that of `CCCNC(=O)Nc1ccc2c(c1)OC[C@@H](C)N(Cc1ccccc1)C[C@@H](C)[C@H](OC)CN(C)C2=O`, “inactive”.
Regarding `COCC(=O)N1[C@H](C#N)[C@@H](c2ccccc2C2=CCCC2)[C@@H]1CO`, the call was inactive.
In the case of `COc1ccc2c3c(n(C)c2c1)[C@H](CO)N(C(=O)Nc1ccc(F)cc1)CC31CN(C(=O)c2ccc3c(c2)OCO3)C1`, the compound was classed as inactive.
In the case of `C[C@H]1CN([C@@H](C)CO)C(=O)c2ccccc2-c2ccccc2CO[C@H]1CN(C)Cc1cccc(C(F)(F)F)c1`, the compound was classed as inactive.
Turning to `C[C@@H]1CN([C@H](C)CO)C(=O)c2ccccc2-c2ccccc2CO[C@H]1CN(C)C(=O)Nc1cccc(C(F)(F)F)c1`, the outcome was inactive.
In the case of `C[C@@H]1CN([C@@H](C)CO)C(=O)c2ccccc2-c2ccccc2CO[C@H]1CN(C)C(=O)Nc1cccc(C(F)(F)F)c1` it was “inactive”.
On to `C[C@H]1CN([C@@H](C)CO)C(=O)c2ccccc2-c2ccccc2CO[C@H]1CN(C)Cc1ccc(-c2ccccc2)cc1`, for which the result was inactive.
For `C[C@H]1CN([C@@H](C)CO)C(=O)c2ccccc2-c2ccccc2CO[C@H]1CN(C)Cc1ccc(Oc2ccccc2)cc1` the value was “inactive”; for `C[C@@H]1CN([C@H](C)CO)C(=O)c2ccccc2-c2ccccc2CO[C@@H]1CN(C)Cc1ccc(C(F)(F)F)cc1`, “inactive”; for `C[C@H](CO)N1C[C@H](C)[C@H](CN(C)C(=O)Nc2ccc(N3CCCCC3)cc2)OCc2cnnn2CCCC1=O`, “inactive”.
In the case of `CCCC(=O)N1CC2(C1)CN(Cc1ccccc1F)[C@H](CO)c1c2c2ccc(OC)cc2n1C`, the call was inactive.
Take `COc1ccc2c3c([nH]c2c1)[C@@H](CO)N(Cc1cccc(Cl)c1)CC31CCN(C(C)=O)CC1`: the outcome was inactive.
As for `CN(C)c1ccc2c(c1)[C@@H]1C[C@H](CC(=O)N3CCc4ccccc4C3)O[C@@H](CO)[C@@H]1O2`, the compound was classed as inactive.
Take `CO[C@@H]1CN(C)C(=O)c2ccc(NC(=O)NC3CCCCC3)cc2OC[C@@H](C)N(CCc2ccccc2)C[C@H]1C`: the result was inactive.
Regarding `O=C(Nc1ccc(F)cc1)N1C[C@H]2[C@@H](c3ccccc31)[C@@H](CO)N2Cc1cocn1`, the compound was classed as inactive.
Turning to `COc1ccc(NC(=O)N2CC3(C2)CN(C(=O)C2CCC2)[C@H](CO)c2c3c3ccc(OC)cc3n2C)cc1`, the compound was called inactive.
Consider `C/C=C/c1ccccc1[C@H]1[C@@H](C#N)N(C(=O)NC2CCCC2)[C@H]1CO`, for which the outcome was inactive.
In the case of `COc1ccc(-c2ccc3c(c2)[C@H]2[C@H](CCN2C(=O)NC2CCCC2)[C@H](CO)N3C)cc1`, the call was inactive.
`COc1ccc(-c2ccc3c(c2)[C@H]2[C@H](CCN2C(=O)C2CCCC2)[C@H](CO)N3C)cc1`: the call was inactive.
For the compound `O=C(c1ccc(F)cc1)N1CC(=O)N2[C@H](C1)[C@@H](c1ccc(-c3cccnc3)cc1)[C@@H]2CO`, the call was inactive.
Consider `CCCNC(=O)Nc1ccc2c(c1)C(=O)N(C)C[C@H](OC)[C@@H](C)CN(C(=O)C1CCOCC1)[C@H](C)CO2`, for which the compound was called inactive.
As to `CO[C@@H]1CN(C)C(=O)c2ccc(NC(=O)Nc3ccccc3F)cc2OC[C@@H](C)N(Cc2ccccc2F)C[C@H]1C`, the compound was classed as inactive.
For `Cc1ccccc1S(=O)(=O)N1CC(=O)N2[C@H](CO)[C@H](c3ccc(C#CC4CC4)cc3)[C@@H]2C1`, the call was inactive.
For `O=C1CN(S(=O)(=O)c2ccccc2)C[C@H]2[C@H](c3ccc(C#CCc4ccccc4)cc3)[C@@H](CO)N12`, the call was inactive.
`Cc1ccccc1S(=O)(=O)N1CC(=O)N2[C@H](CO)[C@H](c3ccc(C#CCC4CCCC4)cc3)[C@H]2C1`: the compound was classed as inactive.
In the case of `O=C1CN(S(=O)(=O)c2ccccc2)C[C@@H]2[C@H](c3ccc(C#CCc4ccccc4)cc3)[C@@H](CO)N12`, the compound was called inactive.
For `C[C@@H]1CN([C@@H](C)CO)C(=O)c2cccc(NC(=O)c3nc4ccccc4s3)c2O[C@H]1CN(C)C(=O)Nc1ccc2c(c1)OCO2`, the compound was called inactive.
`CCNC(=O)c1cc2c(c(-c3cccc(-c4cc5ccccc5o4)c3)n1)[C@@H](CCO)N(C(=O)NC(C)C)C2`: the result was inactive.
In the case of `CC(C)(C)[S@](=O)N1Cc2cc(C(=O)NCCN3CCCCC3)nc(-c3cccc(-c4ccc(C#N)cc4)c3)c2[C@@H]1CCO`, the outcome was inactive.
Take `COc1ccccc1S(=O)(=O)N(C)C[C@@H]1Oc2cc(/C=C/c3ccccc3)ccc2S(=O)(=O)N([C@H](C)CO)C[C@H]1C`: the call was inactive.
